Source: PubChem (National Center for Advancing Translational Sciences (NCATS))
This is a sample that favours compounds with a hit; in the whole collection about 19% have one here.
DT40 TDP1 CPT – growth inhibition of DT40 Tdp1-/-;hTDP1 cells with camptothecin (screen for TDP1 inhibitors). chicken DT40 Tdp1-/-;hTDP1 cells + 20 nM CPT, ATP luminescence, 48 h. AID 686979. actives 12% (n = 420,000). Potency, µM (highest dose often 46.2 µM), hits mostly inhibitors; also: nearly all actives have a fitted effect of over 55% in size
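Chicken DT40 Tdp1-/- cells complemented with human TDP1, 400 cells/well, exposed to compounds plus 20 nM camptothecin for at least 48 h at 37 C; viability read as ATP content by CellTiter-Glo luminescence.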
KB-V1 MDR tox – kills drug-selected multidrug resistant KB-V1 cells. KB-V1 MDR cells viability, CellTiter-Glo, 72 h. Potency, µM (series often up to 46.1 µM), most hits filed as cytotoxic. actives 3.4% (n = 400,000). AID 1347076; also: nearly all actives have a fitted effect of over 60% in size
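KB-V1, DMEM (no phenol red) + 10% FBS; cpd pin-transferred, titration series; 72 h, 37 degrees C; CellTiter-Glo, luminescence. Data normalized, curve-fit.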
HT1080NT lethal – kills 2HG-producing HT-1080-NT fibrosarcoma cells; HT-1080-NT fibrosarcoma viability, CellTiter-Glo ATP luminescence, 48 h; Potency, µM (top dose mostly 46.1 µM), most hits filed as cytotoxic; actives 1.6% (n = 360,000); AID 686970;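 also: NT is the 2HG producing partner of a matched IDH1 knockdown line; nearly all actives have a fitted effect of over 55% in size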
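Fibrosarcoma NT cells, 750 per well in 5% FBS RPMI, were exposed to compound for 48 hours. Viability: CellTiter-Glo luminescence.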
DT40 TDP1 no CPT – qHTS for Inhibitors of human tyrosyl-DNA phosphodiesterase 1 (TDP1): qHTS in cells in absence of CPT; DT40 Tdp1-/- hTDP1 cells, no CPT, ATP luminescence, 48 h; Potency, µM (titrated, usually from 46.2 µM), most hits filed as inhibitors; actives 15% (n = 420,000); also: nearly all actives have a fitted effect of over 55% in size
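Camptothecin absent (DMSO only). Human TDP1-complemented DT40 knockout cells, 400 cells/well, 37 °C for minimum 48 hr; ATP measured via CellTiter-Glo, 30 min dark incubation, luminescence.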
KB-3-1 tox – kills parental KB-3-1 adenocarcinoma cells; KB-3-1 viability, CellTiter-Glo ATP luminescence, 72 h; Potency, µM (titrated, usually from 46.1 µM), actives largely listed as cytotoxic; actives 1.4% (n = 400,000); AID 1347075; also: nearly all actives have a fitted effect of over 60% in size
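Cells are dispensed, compounds pinned in, plates held at 37 °C for 72 h, then CellTiter-Glo is added and luminescence read after 10 minutes. Cell line: parental KB-3-1 in phenol-red-free DMEM, 10% FBS.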
HT1080 IDH1KD tx – toxicity to HT-1080 IDH1 knockdown cells (counter line); HT-1080 IDH1 knockdown viability, ATP luminescence, 48 h; Potency, µM (series often up to 46.1 µM), most hits filed as cytotoxic; actives 2% (n = 360,000)
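CellTiter-Glo luminescence after 48 h compound exposure at 37 degrees C of IDH1-knockdown HT-1080 cells in 5% FBS RPMI. %Activity scaled between DMSO wells and cell-free media wells, with curves fitted and assigned curve classes.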
Large screens that a line does not name were inactive. Calls follow the shape of the dose curve; as a rule, active = well fitted curve in the direction sought with a large enough effect; inconclusive = small, poorly fitted or top-dose-only effect, or another doubt; inactive = no such curve, though single readings can be large; an effect the other way counts as inactive or inconclusive.

O=C(Nc1ccc(Cl)cc1)Nc1cc([N+](=O)[O-])ccc1F	none
CCN(CC)c1ccc(/C=C/c2cc(-c3ccccc3)c3ccccc3n2)cc1	DT40 TDP1 no CPT 26µM
c1ccc(C[C@H]2CN=C(Nc3ccccc3)N2CC2CCCC2)cc1	DT40 TDP1 CPT 10µM, KB-V1 MDR tox inconclusive, HT1080NT lethal inconclusive, DT40 TDP1 no CPT 12µM, HT1080 IDH1KD tx inconclusive
COc1ccc(NC(=O)c2cccc3c(=O)c4c([nH]c23)CCCC4)cc1	DT40 TDP1 CPT inconclusive, DT40 TDP1 no CPT inconclusive (no result: HT1080NT lethal, HT1080 IDH1KD tx)
COc1cnc(-c2ccccn2)nc1Sc1ccc(F)cc1	DT40 TDP1 CPT 0.58µM, HT1080NT lethal 21µM, DT40 TDP1 no CPT 0.52µM
COc1cc(/C=N/N2C(=O)CSC2=S)ccc1O	KB-3-1 tox inconclusive
S=C(Nc1cccc(Cl)c1Cl)NC1CCN(Cc2ccccc2)CC1	DT40 TDP1 CPT 21µM, KB-V1 MDR tox inconclusive, HT1080NT lethal inconclusive, DT40 TDP1 no CPT inconclusive, KB-3-1 tox inconclusive, HT1080 IDH1KD tx inconclusive
COc1cccc(-c2nnc(SCC(=O)N3CCCCC3)o2)c1	DT40 TDP1 CPT inconclusive, DT40 TDP1 no CPT inconclusive (no result: HT1080NT lethal, HT1080 IDH1KD tx)
CSc1cccc(Nc2cc(C(=O)NCCc3ccc(Cl)cc3)c3ccccc3n2)c1	DT40 TDP1 CPT 4.61µM, KB-V1 MDR tox inconclusive, DT40 TDP1 no CPT 7.31µM, KB-3-1 tox inconclusive (no result: HT1080NT lethal, HT1080 IDH1KD tx)
Cc1ncc2c(c1CNC(=O)c1ccc3c(c1)OCO3)CCN(C(=O)C1Cc3ccccc3O1)C2 (stereo unspecified)	none (no result: KB-V1 MDR tox, HT1080NT lethal, KB-3-1 tox, HT1080 IDH1KD tx)
CCCN1C(=O)c2[nH]nc(-c3ccccc3O)c2C1c1cccc(OCc2ccccc2)c1 (stereo unspecified)	DT40 TDP1 CPT 21µM, KB-V1 MDR tox inconclusive, DT40 TDP1 no CPT 9.2µM, KB-3-1 tox inconclusive (no result: HT1080NT lethal, HT1080 IDH1KD tx)
CCOc1ccc(CNC(=S)N/N=C\c2ccc([N+](=O)[O-])cc2)cc1	DT40 TDP1 CPT 16.4µM, DT40 TDP1 no CPT 8.2µM
COC(=O)C1=C(C)N(CC2CC2)C(=NCc2cccc(Cl)c2)N[C@H]1c1ccccc1	DT40 TDP1 CPT 16µM, DT40 TDP1 no CPT inconclusive
COc1ccc2[nH]c(=O)c(CN(C(=O)c3cccc(Cl)c3)c3ccccc3C)cc2c1	DT40 TDP1 CPT inconclusive, DT40 TDP1 no CPT inconclusive (no result: HT1080NT lethal, HT1080 IDH1KD tx)
CN(C)/C=C(/C(=O)c1ccc(Cl)cc1)S(=O)(=O)c1ccc(Cl)cc1	none
COC(=O)c1ccc(CSc2nnc3c(n2)[nH]c2ccccc23)cc1	none
O=C1CSC(=S)N1N=Cc1ccc(Cl)cc1Cl	DT40 TDP1 CPT inconclusive, KB-V1 MDR tox inconclusive, DT40 TDP1 no CPT 20.6µM
CCOc1cc(/C=N/N=C(\N)c2nonc2N)cc(Br)c1OCc1cccc2ccccc12	DT40 TDP1 CPT 23µM, KB-V1 MDR tox inconclusive, HT1080NT lethal 23µM, DT40 TDP1 no CPT 13µM, KB-3-1 tox inconclusive, HT1080 IDH1KD tx 18µM
Cc1ccc(SCC(=O)OCC(=O)N(CC(C)C)c2c(N)n(Cc3ccccc3)c(=O)[nH]c2=O)c(C)c1	DT40 TDP1 CPT inconclusive, HT1080NT lethal inconclusive, DT40 TDP1 no CPT inconclusive, HT1080 IDH1KD tx 23.1µM
